# Screening results as filed in PubChem.
# PPARg SRC3 recr: PPARgamma agonists recruiting SRC-3 coactivator, primary screen, biochemical | Peroxisome proliferator-activated receptor gamma (Homo sapiens), P37231 | AID 731, 2007 | activation, % at 8 µM | biochemical PPARgamma/SRC-3 coactivator recruitment assay | actives 0.26% (n = 200,000); in the data active = activation above about 23%;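 note: 0% = DMSO and 100% = reference agonist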
# Target sequence (P37231 whole entry, looked up): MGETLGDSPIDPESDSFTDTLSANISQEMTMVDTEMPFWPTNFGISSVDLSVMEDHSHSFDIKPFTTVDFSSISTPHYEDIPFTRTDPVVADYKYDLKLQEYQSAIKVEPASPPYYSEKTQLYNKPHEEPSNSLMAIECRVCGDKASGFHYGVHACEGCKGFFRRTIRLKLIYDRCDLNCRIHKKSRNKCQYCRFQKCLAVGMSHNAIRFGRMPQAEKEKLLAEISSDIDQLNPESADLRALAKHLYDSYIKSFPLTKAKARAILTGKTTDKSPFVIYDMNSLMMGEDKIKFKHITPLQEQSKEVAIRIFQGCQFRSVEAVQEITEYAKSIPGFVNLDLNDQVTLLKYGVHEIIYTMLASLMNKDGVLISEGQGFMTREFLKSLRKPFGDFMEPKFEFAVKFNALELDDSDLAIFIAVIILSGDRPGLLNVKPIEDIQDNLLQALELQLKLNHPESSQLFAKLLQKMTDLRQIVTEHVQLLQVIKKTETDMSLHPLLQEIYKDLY
# SRC1 TRFRET art: TR-FRET detection interference compounds, primary screen, artefact control for PPARgamma SRC-1 recruitment agonists, biochemical, TR-FRET emission ratio; TR-FRET detection artefact counter-screen; stronger effect = higher value; TR-FRET ratio at 8 µM; actives 0.34% (n = 99,000); AID 1051, 2008; in the data active = TR-FRET ratio above about 2300
# TR-FRET SRC-2 ct: TR-FRET signal artefacts, primary screen, artefact control for PPARgamma SRC-2 agonist project, biochemical; TR-FRET artefact counter-screen; stronger effect = higher value; actives 0.4% (n = 200,000); AID 1049, 2008; TR-FRET ratio at 8 µM
# PPARg SRC-2 ag: agonists of PPARg-SRC-2 recruitment, primary screen, biochemical, HTS; Peroxisome proliferator-activated receptor gamma (Homo sapiens), P37231; PPARgamma LBD-SRC-2 recruitment; activation, % at 8 µM; actives 0.34% (n = 200,000); AID 1032, 2008; in the data active = activation above about 22%;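 note: 0% = vehicle and 100% = reference agonist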
# SRC3 TRFRET art: TR-FRET detection interference compounds, artefact control for PPARgamma SRC-3 recruitment agonists, biochemical, TR-FRET ratio; TR-FRET artefact counter-screen, PPARgamma/SRC-3 format; stronger effect = higher value; TR-FRET ratio at 8 µM; AID 1048, 2008; actives 0.39% (n = 99,000)
# PPARg SRC1 recr: PPARgamma agonists recruiting SRC-1 coactivator, primary screen, biochemical | PPARgamma-SRC-1 coactivator recruitment biochemical assay | activation, % at 8 µM | actives 0.41% (n = 200,000); in the data active = activation above about 19%;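 note: 0% = DMSO and 100% = reference agonist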
# * hit, by the source's call; . = no result given. This is a sample that favours compounds with a hit; in the whole collection about 0.9% have one here. Cut-off read from the data, not from the text of the source, unless noted: active = TR-FRET ratio above about 2000; inactive = the rest.
SMILES,PPARg SRC3 recr,SRC1 TRFRET art,TR-FRET SRC-2 ct,PPARg SRC-2 ag,SRC3 TRFRET art,PPARg SRC1 recr
COc1cccc(-c2csc(N3CCN(C(=S)Nc4ccccc4OC)CC3)n2)c1,2,.,2307*,5,.,4
CCCCc1ccc(/C=C(\C#N)C(N)=S)s1,-1,1995,1625,0,1538,4
Cc1cc(C)nc(NC(=O)c2cc(-c3ccc(C)s3)nc3ccccc23)c1,3,2309,1841,5,2323*,7
COc1ccc(N2C(=O)c3ccccc3NC2c2ccc(OC)c(CSc3ccccn3)c2)cc1 (stereo unspecified),10,.,2247*,22,.,9
CCOc1ccc(S(=O)(=O)c2c(C(=O)c3ccccc3)cnc3cc4c(cc23)OCCO4)cc1,-6,2111,1938,-4,2180*,7
O=C(COC(=O)c1cccc(S(=O)(=O)N2CCOCC2)c1)Nc1nc(-c2ccccc2Cl)cs1,3,.,1499,2,.,9
CC(C)c1ccccc1-n1c(SCC(=O)N2CCc3ccccc3C2)nc2ccccc2c1=O,2,1834,1633,10,1635,3
Cc1ccc(NC(=O)CSc2nnc(-c3ccc(S(=O)(=O)N4CCCC4)cc3)o2)cc1C,1,.,1464,-11,.,21*
COc1ccc(/C(O)=C2\C(=O)C(=O)N(c3cc(C)on3)C2c2cccc(OC)c2OC)cc1C (stereo unspecified),15,.,2062*,19,.,16
O=C(Cc1ccccc1)Nc1ccc2c(c1)CCC2,-1,1680,1537,-5,1629,4
Cc1ccc(OCc2nc(-c3cccs3)no2)c([N+](=O)[O-])c1,2,1930,1645,7,1604,8
CN(C)N=C1c2cc(S(=O)(=O)N3CCOCC3)ccc2-c2ccc(S(=O)(=O)N3CCOCC3)cc21,0,1845,1605,0,1466,-1
O=c1cc(Cn2ccnc2)c2cc3c(cc2o1)CCC3,29*,.,1355,0,.,0
Cc1ccc(OCC(=O)NNC(=O)C(=O)NC(C)(C)C)cc1,7,2454*,1515,7,1508,21*
O=C(c1ccccc1)c1nn(-c2ccccc2)c2nnc(Cc3ccccc3)c(=O)n12,7,.,2100*,14,.,6
O=C(CCC1CCCC1)NCc1ccccn1,8,.,1627,10,.,-3
Cc1sc(NC(=O)CSC2=NCCS2)nc1-c1ccccc1,7,.,1486,3,.,-1
CCCNC(=O)C(CC)NS(=O)(=O)c1ccc(OC)cc1 (stereo unspecified),44*,.,1497,13,.,7
COC(=O)C(C#N)C(c1cccnc1)c1c(C)[nH][nH]c1=O (stereo unspecified),4,.,1488,15,.,-2
Cc1[nH]c(-c2ccc3c(c2)OCO3)nc1C(=O)O,-2,.,1650,10,.,4
O=C1COc2ccc(C(=O)COC(=O)C3CCN(S(=O)(=O)c4cccs4)CC3)cc2N1,17,.,1626,12,.,10
O=C(CSc1nnc(-c2ccc(F)cc2)c2ccccc12)Nc1cccc(Cl)c1,5,2670*,2527*,4,3308*,4
COc1ccc(CCNC(=O)C(CC(C)C)NC(N)=O)cc1 (stereo unspecified),-3,1784,1626,5,1488,-2
Nc1nc(-c2nc3ccccc3[nH]2)cs1,2,.,1782,6,.,4
Nc1c(C(=O)Nc2ccccc2)sc2nc3c(c(-c4ccco4)c12)CCC3,14,.,1681,10,.,6
SMILES,PPARg SRC3 recr,SRC1 TRFRET art,TR-FRET SRC-2 ct,PPARg SRC-2 ag,SRC3 TRFRET art,PPARg SRC1 recr
Cc1cc(C)cc(-n2c(C)cc(/C=N/NC(=O)c3ccncc3)c2C)c1,1,2092,1986*,4,1610,1
CC1(CCC#N)N=C(SCCC#N)N(c2ccccc2)C1=O (stereo unspecified),2,.,1990*,8,.,2
O=C1CSC2=NCN(c3ccc4c(c3)OCO4)CN12,-5,.,1524,-8,.,2
CCCC1O[C@@H]2C[C@H]3[C@@H]4CCC5=CC(=O)C=C[C@]5(C)[C@H]4[C@@H](O)C[C@]3(C)[C@]2(C(=O)CO)O1 (stereo partly specified),7,1864,1649,6,1556,2
Cc1ccc(C(c2sc3ncnn3c2O)N2CCC(C)CC2)cc1 (stereo unspecified),0,1939,1647,2,1564,2
COc1ccccc1NC(=O)c1nn(C)cc1Br,-7,.,1602,-1,.,0
COc1cccc(N(C(=O)C2CSC(=O)C2)C(C(=O)NC(C)(C)C)c2ccncc2)c1 (stereo unspecified),-1,1794,1443,1,1617,6
CCN(CC)S(=O)(=O)c1ccc(N2CCOCC2)c(NC(=O)c2cc(-c3ccccn3)nc3ccccc23)c1,1,2421*,1811,8,2191*,6
C#CCn1c(=NC(=O)c2cc(Cl)sc2Cl)sc2cc(S(N)(=O)=O)ccc21,6,2299,2016*,0,2182*,9
CCc1nn(CC(=O)NCCCN(CC)Cc2ccccc2)c(=O)c2cc3sccc3n12,-6,.,2044*,3,.,-4
COc1ccc(CCN(C)S(=O)(=O)c2ccc(Cl)nc2)cc1OC,3,1881,1975*,0,1616,7
Cc1cccc(N(CC(=O)N2CCN(c3ccc(F)cc3)CC2)S(C)(=O)=O)c1C,2,2469*,1524,0,1507,29*
CC(C)Cc1nc(Cl)c(C#N)c2c1CCCC2,21,1692,1374,-6,2298*,-7
CCN(c1ccccc1)S(=O)(=O)c1ccc(F)cc1,-7,.,1586,1,.,0
c1ccc2c(c1)CC/C2=N/Nc1nc2ccccc2[nH]1,8,1819,1668,5,1717,22*
C=CCNC(=S)Nc1ccc2nsnc2c1,10,2407*,1662,7,1866,6
CS(=O)(=O)Nc1ccc(C(=O)Nc2ccc(S(=O)(=O)N3CCCC3)cc2)cc1,-2,2042,1992*,3,1616,9
O=C1/C(=C\c2ccc(O)cc2)SC(=S)N1c1cccnc1,0,1609,1484,-4,1442,-2
Cn1cc(SCC(=O)Nc2ccc3c(c2)OCO3)c2ccccc21,-7,.,1634,-4,.,-2
COc1cc(C(=O)Nc2nnc(CC(C)(C)C)s2)c([N+](=O)[O-])cc1OC,3,1699,1579,4,1715,5
O=C(Nc1ccc2c(c1)OCCO2)c1cc2sccc2n1Cc1ccc(F)cc1,12,.,1828,14,.,7
CCn1c(SCC(=O)O)nnc1C1CCCCC1,29*,.,1346,4,.,2
